Results taken from PubChem BioAssay (NCI).
“And” between values parts separate entries of the source, which are not always exact repeats. Equal entries are not always repeated. About 83,000 compounds went through this panel and 20% of them were active in at least one assay; those are over-represented in the sample as a whole.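 The test compound was applied at a single concentration to cells in 96-well plates for 48 hours, and percent growth was recorded.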 Unmarked numbers belong to inactive results. The source made the active and inactive calls. Rule for the calls: active = growth percent below 10; inactive = the rest.

How the values were obtained:
Assay in all cases: NCI-60 one-dose screen, 48 h (100 = growth as untreated, 0 = no growth, -100 = all killed)
Details in all cases: 10 µM unless noted
[1] = system: HCT-15 colon
[2] = system: HT29 colon
[3] = system: SNB-75 CNS
[4] = system: SNB-19 CNS
[5] = system: U251 CNS
[6] = system: PC-3 prostate
[7] = system: SK-MEL-5 melanoma
[8] = system: LOX IMVI melanoma
[9] = system: SK-MEL-28 melanoma
[10] = system: SK-MEL-2 melanoma
[11] = system: EKVX NSCLC
[12] = system: SN12C renal
[13] = system: UO-31 renal
[14] = system: CAKI-1 renal
[15] = system: A498 renal
[16] = system: CCRF-CEM leukemia
[17] = system: UACC-62 melanoma
[18] = system: TK-10 renal
[19] = system: ACHN renal
[20] = system: HL-60(TB) leukemia

## C=C1C(=O)OC2CC3(C)OC3C3OC3C3=CC(OC3=O)C12 (centres undefined)
[1]
  growth: 46.4% and 36%
[2]
  growth: 98.2% and 79.6%
[3]
  growth: 87.7% and 90.1%
[4]
  growth: 104% and 103%
[5]
  growth: 103% and 104%
[6]
  growth: 106% and 92.2%
[7]
  growth: 109% and 95%
[8]
  growth: 93.1% and 92%
[9]
  growth: 52.6% and 73.8%
[10]
  growth: 100%
[11]
  growth: 111%
[12]
  growth: 100% and 97.4%
[13]
  growth: 44.3% and 44.2%
[14]
  growth: 4.76% (active) and 6.96% (active)
[15]
  growth: 113% and 106%
[16]
  growth: -42.4% (active) and -54.4% (active)

## COC1C(O)CC(OC2CC(Oc3cc4cc5c(c(O)c4c(O)c3C)C(=O)[C@@H](OC3CC(OC4CC(OC6CC(C)(O)C(OC(C)=O)C(C)O6)C(O)C(C)O4)C(O)C(C)O3)[C@H]([C@H](OC)C(=O)[C@@H](O)[C@@H](C)O)C5)OC(C)C2OC(C)=O)OC1C (some centres undefined)
[1]
  growth: 1.5% (active)
[2]
  growth: -23.2% (active)
[3]
  growth: -61.8% (active)
[4]
  growth: 5.7% (active)
[5]
  growth: 4.79% (active)
[6]
  growth: -11.5% (active)
[7]
  growth: -93.8% (active)
[17]
  growth: -83% (active)
[8]
  growth: 3.81% (active)
[10]
  growth: -42.1% (active)
[11]
  growth: -12.7% (active)
[12]
  growth: 7.02% (active)
[13]
  growth: -12.5% (active)
[18]
  growth: 2.86% (active)
[19]
  growth: 2.04% (active)
[14]
  growth: -25.9% (active)
[20]
  growth: -23.8% (active)
[16]
  growth: -8.99% (active)

## Cc1ccc(NC2=N[C@]34CC(=O)CC[C@]3(C)[C@H]3CC[C@]5(C)C(=O)CC[C@H]5[C@@H]3C[C@@H]4S2)c(C)c1
[1]
  growth: 0.807% (active)
[2]
  growth: 3.81% (active)
[3]
  growth: 35.1%
[4]
  growth: 44%
[5]
  growth: 18.4%
[6]
  growth: 15.8%
[7]
  growth: 51.4%
[8]
  growth: -16.6% (active)
[9]
  growth: 50.8%
[10]
  growth: 72.6%
[11]
  growth: 51.9%
[12]
  growth: 26.2%
[13]
  growth: 34.3%
[18]
  growth: 63.3%
[19]
  growth: 32.3%
[14]
  growth: 49.8%
[15]
  growth: 66.7%
[20]
  growth: 9.29% (active)
[16]
  growth: 7.99% (active)

## CC[C@H](C)[C@H]1O[C@]2(C=C[C@@H]1C)C[C@@H]1C[C@@H](C/C=C(\C)[C@@H](O[C@H]3C[C@H](OC)[C@@H](O[C@H]4C[C@H](OC)[C@@H](NC)[C@H](C)O4)[C@H](C)O3)[C@@H](C)/C=C/C=C3\CO[C@@H]4[C@H](O)C(C)=C[C@@H](C(=O)O1)[C@]34O)O2
[1]
  growth: -70.2% (active)
[2]
  growth: -64.3% (active)
[3]
  growth: -72.7% (active)
[4]
  growth: 13.7%
[5]
  growth: -88.7% (active)
[6]
  growth: -16.2% (active)
[7]
  growth: -95.5% (active)
[8]
  growth: -92.3% (active)
[9]
  growth: -79.2% (active)
[10]
  growth: -54.5% (active)
[11]
  growth: -40.9% (active)
[12]
  growth: -47.5% (active)
[13]
  growth: -63.2% (active)
[18]
  growth: -76% (active)
[19]
  growth: -33.9% (active)
[14]
  growth: 18.7%
[15]
  growth: -7.23% (active)
[16]
  growth: -43% (active)

## O=[N+]([O-])c1ccc(P(=O)(O)O)cc1
[1]
  growth: 103%
[2]
  growth: 100%
[3]
  growth: 80.2%
[4]
  growth: 108%
[5]
  growth: 96.2%
[6]
  growth: 91.3%
[7]
  growth: 109%
[8]
  growth: 93.2%
[9]
  growth: 109%
[10]
  growth: 103%
[12]
  growth: 101%
[13]
  growth: 81.5%
[14]
  growth: 95.7%
[15]
  growth: 125%
[20]
  growth: 105%
[16]
  growth: 97.1%

## O=S(=O)(c1ccc(O)cc1)c1ccccc1O
[1]
  growth: 108%
[2]
  growth: 112%
[3]
  growth: 96.7%
[4]
  growth: 104%
[5]
  growth: 107%
[6]
  growth: 89%
[7]
  growth: 102%
[17]
  growth: 98.2%
[9]
  growth: 105%
[10]
  growth: 104%
[11]
  growth: 107%
[12]
  growth: 101%
[18]
  growth: 107%
[14]
  growth: 96.2%
[15]
  growth: 97%
[20]
  growth: 106%
[16]
  growth: 88.6%

## COc1ccc2c(c1)c(-c1nc(-c3cn(C)c4ncccc34)cs1)cn2CCCCN1CCOCC1
[1]
  growth: -42.1% (active)
[2]
  growth: -87.8% (active)
[3]
  growth: 43.6%
[4]
  growth: 35.1%
[5]
  growth: -55.3% (active)
[6]
  growth: 31.3%
[7]
  growth: 14.5%
[8]
  growth: -78.8% (active)
[9]
  growth: -93.5% (active)
[10]
  growth: 64.4%
[11]
  growth: 60.2%
[12]
  growth: 68%
[13]
  growth: 34%
[18]
  growth: 69.9%
[14]
  growth: 41.4%
[15]
  growth: 58.1%
[16]
  growth: 2.06% (active)

## CN(C)C(=S)SSC(=S)N(C)C
[1]
  growth: 93.9% and 113%
[2]
  growth: 61.1% and 92.2%
[3]
  growth: 109% and 104%
[4]
  growth: 98.7% and 98.8%
[5]
  growth: 81.2% and 75.7%
[6]
  growth: 75.5% and 91.1%
[7]
  growth: 82%
[8]
  growth: 104% and 108%
[9]
  growth: 116% and 114%
[10]
  growth: 109% and 108%
[11]
  growth: 69.4% and 92.7%
[12]
  growth: 106% and 94.8%
[13]
  growth: 79.1% and 80.5%
[18]
  growth: 106% and 101%
[14]
  growth: 90.9%
[15]
  growth: 95.1%
[20]
  growth: 113%
[16]
  growth: 68% and 91.5%
